# Legend:
# Test in all cases: PBM binding z-score (relative to random genomic background probes); higher = stronger binding; sequences stand for … in GC…GCGATTGACAGCGTAGAATGAAGG
# [1] = system: PPARg:RXRa DBDmut IVT, anti-RXR (DBD mutation: RXRa K156A/R161A, NR concentration 270 nM, RXRa partner concentration 90 nM)
# Method in brief: (§1)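 On custom Agilent 4×180K arrays, double-stranded probes with 34-nt variable regions carried direct-repeat seeds, single-nucleotide variants, half-site ablations or random human genomic background. Ligand-free nuclear receptor dimers were applied for 1 h, and binding was read with antibodies against each partner (one per run). Binding z-scores come from regression-normalized fluorescence, with the random background probes as reference.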
# [2] = system: PPARg:RXRa IVT, anti-PPARg (NR concentration 270 nM, RXRa partner concentration 90 nM)
# Method in brief: as §1
# [3] = system: PPARg DBDmut:RXRa IVT, anti-PPARg (DBD mutation: PPARg1 K132A/R137A, NR concentration 270 nM, RXRa partner concentration 90 nM)
# Method in brief: as §1
# [4] = system: PPARg DBDmut IVT, anti-PPARg (DBD mutation: PPARg1 K132A/R137A, NR concentration 270 nM)
# Method in brief: as §1
# [5] = system: PPARg homodimer (NR concentration 180 nM)
# Method in brief: as §1
# [6] = system: PXR:RXRa (NR concentration 270 nM, RXRa partner concentration 90 nM)
# Method in brief: as §1
# [7] = system: PXR homodimer (NR concentration 270 nM)
# Method in brief: as §1
# [8] = system: RARa:RXR (NR concentration 270 nM, RXRa partner concentration 90 nM)
# Method in brief: as §1
# [9] = system: RARa homodimer (NR concentration 270 nM)
# Method in brief: as §1
# [10] = system: RARb:RXRa (NR concentration 270 nM, RXRa partner concentration 90 nM)
# Method in brief: as §1
# [11] = system: RARb homodimer (NR concentration 270 nM)
# Method in brief: as §1
# [12] = system: RARg homodimer (NR concentration 270 nM)
# Method in brief: as §1
# [13] = system: RXRa DBDmut IVT, anti-RXR (DBD mutation: RXRa K156A/R161A, NR concentration 90 nM)
# Method in brief: as §1
# [14] = system: RXRa homodimer (NR concentration 180 nM)
# Method in brief: as §1
# [15] = system: THRa:RXRa (NR concentration 90 nM, RXRa partner concentration 90 nM)
# Method in brief: as §1
# [16] = system: THRa homodimer (NR concentration 90 nM)
# Method in brief: as §1
# [17] = system: VDR homodimer (NR concentration 270 nM)
# Method in brief: as §1
# [18] = system: VDR:RXRa (NR concentration 270 nM, RXRa partner concentration 90 nM)
# Method in brief: as §1
# [19] = system: RARg:RXRa (NR concentration 270 nM, RXRa partner concentration 90 nM)
# Method in brief: as §1
Sequence,PBM binding z-score [1],PBM binding z-score [2],PBM binding z-score [3],PBM binding z-score [4],PBM binding z-score [5],PBM binding z-score [6],PBM binding z-score [7],PBM binding z-score [8],PBM binding z-score [9],PBM binding z-score [10],PBM binding z-score [11],PBM binding z-score [12],PBM binding z-score [13],PBM binding z-score [14],PBM binding z-score [15],PBM binding z-score [16],PBM binding z-score [17],PBM binding z-score [18],PBM binding z-score [19]
CCTACTGGGCCAATAAGGTCATTGATGCCGATAA,3.88,4.4,-0.359,-0.0114,1.04,3.77,3.17,3.56,0.431,3.17,3.48,2.87,1.09,2.78,4,3.44,2.76,,
GCTGCTAGGTCAACTGATGGTGAGCTAAAGCTCG,5.09,4.15,-0.747,-0.586,1.16,1.22,-0.899,2.11,-0.283,4.28,3.06,5.32,1.5,2.69,2.86,0.689,-0.42,,
CCTTACGGGTCTAGGTTATAGCACGGGTGGTACG,-0.763,0.098,-1.1,-0.738,-0.385,-0.387,-0.0571,0.0446,-0.0691,0.467,0.113,0.0918,-1.08,,0.109,0.173,-0.202,-0.339,
CGTCCGAGGTCAATGCTAGGTCAGTGAAAGCATT,3.56,4.42,-0.103,-0.0468,4.53,5.62,2.14,6.71,0.652,5.17,4.93,6.71,4.03,6.61,4.6,2.97,4.57,,
TAGCCTAGGTCATTCAGGGGGCAGTATAGAAAGC,2.78,4.86,5.63,7.07,4.21,4.22,1.22,5.41,0.982,4.45,4.09,5.84,2.37,4.33,3.8,2.11,3.36,,
ATCGAAACGTCGTGAGGTGAGTATACAGAAAGGC,-0.959,0.149,1.07,-0.047,-0.199,-0.306,-0.433,0.0512,-0.494,-0.0846,-0.153,0.49,-0.879,0.393,1.63,0.771,-0.417,,
ATCGAAAGGTCGAAAGTGAGTATACCCACCCGAA,-0.0216,1.35,1.11,0.905,0.0924,2.02,0.265,2.62,0.478,3.19,1.74,3.15,1.22,3.52,1.51,-0.286,0.782,,
TAGCCTAGGTCATTGGGCCAGTATAGTACGCATC,2.86,3.89,0.41,0.0888,0.963,1.58,-0.104,2.17,-0.237,3.59,3,4.22,1.6,2.73,2.83,0.768,0.954,,
CCTGCTAGGTCAATGGTCAGCTCAAGCAGCTCGC,4.38,4.13,2.6,-0.398,1.12,0.974,-0.482,1.88,-0.428,3.79,3.02,4.32,1.88,1.92,2.23,0.708,0.174,,
TCTAGTTGGTGACGGAGGTCACACACGACGGGTA,1.77,3.08,0.76,0.756,2.31,3.78,0.917,3.78,0.681,3.36,3.88,3.21,0.917,4.29,3.41,2.23,1.83,,
CGAACTAGGTCAGAACAGTACAGTGAAGGATGAT,7.19,7.31,2.36,3.58,1.14,0.921,0.234,0.873,0.291,,1.96,3.33,0.94,1.27,1.83,0.222,0.229,0.879,2.46
GCTGCTAGGTAAGGTTGGTCAGCTAACGGGTACG,0.515,0.0144,-1.12,-0.451,-0.00134,-0.363,-0.442,-0.608,-0.745,,0.738,-0.313,-0.185,-0.296,0.277,-0.184,-0.0228,-0.447,-0.277
AGTCAAATTTCATCTAGGTAACGTAAGATATGCT,0.205,2.04,1.11,1.49,0.098,-0.111,-0.176,0.369,0.837,,-0.24,0.382,0.077,0.184,0.722,0.526,0.0484,0.0583,-0.128
TATCCTAGGTCAGATCGGGCCAGTATACGCTATA,2.51,3.41,1.32,1.4,1.11,1.82,0.14,1.8,0.0561,3.33,2.53,3.86,0.36,2.21,4.25,0.858,0.237,,
TAGCCAAGGTCATTCAGGGGCCAGTATAGAAAGC,1.73,3,1.11,0.966,3.14,4.91,1.43,5.72,0.389,5.06,4.08,6.27,4.05,5.47,4.08,1.75,3.99,,
CCTCGGAGGACAACCGGAGGTCAGAGCTGCCAGA,-0.468,0.238,-0.802,-1.28,1.17,2.33,0.578,2.46,0.0885,2.98,3.53,3.47,0.243,1.86,3.14,1.3,1.41,,
CTCGAAAGGTCGGTTGAGGTGACTATACGGATAA,0.163,1.15,0.145,0.106,0.89,3.61,0.00293,2.11,0.415,,2.54,2.85,0.99,2.76,5.16,1.68,0.829,2.77,3.04

Sequence,PBM binding z-score [1],PBM binding z-score [2],PBM binding z-score [3],PBM binding z-score [4],PBM binding z-score [5],PBM binding z-score [6],PBM binding z-score [7],PBM binding z-score [8],PBM binding z-score [9],PBM binding z-score [10],PBM binding z-score [11],PBM binding z-score [12],PBM binding z-score [13],PBM binding z-score [14],PBM binding z-score [15],PBM binding z-score [16],PBM binding z-score [17],PBM binding z-score [18],PBM binding z-score [19]
TTATCAAGGTGAAAGGTCGTTGATGCACGCCTTG,4.86,6.15,1.25,1.43,2.37,3.99,0.766,5.9,0.465,,2.42,2.44,0.854,5.89,3.44,1.19,1.54,3.29,4.25
CAACCTAGGTCACCGGAAGGTCAAAGTCCGCATG,4.96,5.75,0.0174,0.904,8.27,6.29,2.96,7.58,5.02,5.39,5.77,8.03,2.46,7.71,4.63,3.03,4.09,,
ACTCGGAGGACAAAGGTCACAGCTACGCCAGTGA,1.61,4.71,0.569,-0.0483,5.62,5.5,0.867,6.75,3.36,5.12,5.26,6.99,1.55,,4.23,1.62,2.46,,
TTACCAAGGTGAAAGGTCGTTGAAGCACGCCTTG,2.63,5.39,0.668,-0.186,1.84,4.44,0.41,6.52,-0.363,,2.64,2,0.879,5.84,3.57,0.624,1.29,3.42,4.3
CAAACTAGGTCACAGGGGTCAAAGTCCGTGCGTA,8.38,9.12,4.98,3.18,3.99,6.9,8.47,8.18,1.96,5.46,5.94,7.58,3.6,8.57,,3,7.07,,
AACGAAAGGTCGACGAGGTGAGTATACACCGTTT,0.793,1.94,0.978,0.568,1.32,2.95,0.578,3.56,0.305,3.91,3,3.73,1.64,4.41,3.85,0.519,0.772,,
GCTGCTAGGTCAACTGAAGGTCAGCTAAAGCTCG,5,4.47,-0.0557,-1.06,5.87,4.62,0.437,6.6,2.11,4.98,5.31,7.38,1.68,4.88,4.03,1.66,1,,
ATCTCTAGGTAACAAGGTCAGTGAAAGAGAGGAC,4.43,4.75,1.63,1.14,2.4,1.98,1.12,2.3,1.5,3.07,3.49,3.28,0.451,2.26,3.07,2.37,1.78,,
TGTCAAAGTTCTAAGGTAACGTAAGTATCCACAC,-0.558,1.37,1.07,0.895,0.299,0.23,0.0534,1.09,0.0558,0.779,0.168,0.585,-0.0657,,2.88,2.43,-0.114,,
GATACAGGGTGAAGGCCAGAGTACGCGTATTGAT,0.737,1.34,-0.37,-0.0968,-0.218,-0.324,-0.0784,-0.132,-0.36,0.882,0.673,0.704,-0.695,0.721,,-0.473,-0.248,,
CGAACTAGGTCATCGAGGACAGTGAATACATTGA,8.15,8.47,2.12,2.09,1.73,2.62,2.57,2.26,0.951,4,3.3,5.19,2.23,3.01,4.11,2.51,2.73,,
CCAACTAGGTCATTGACAGGACAGTGAATAGTAA,7.67,7.49,1.99,0.953,1.89,1.68,0.805,2.23,1.58,3.77,2.83,4.34,2.47,2.61,2.88,1.31,1.64,,
CGAACTAGGTGATTGACAGGACAGTGAATAGTAA,6.28,5.92,0.852,0.609,0.553,-0.082,0.228,0.0788,0.46,0.167,0.647,0.266,0.246,-0.176,0.755,0.252,0.00262,,
TAGCCTAGCTCATTCAGGGGCCAGTATAGAAAGC,-0.101,-0.269,-0.969,-0.592,-1.77,-0.527,-0.788,-0.603,-1.25,-0.199,-0.0305,-0.378,-0.495,-0.481,-0.465,-0.799,-0.369,,
TGTCAAAGCTCAAAGGTAACGTAAGTATCCACAC,-0.538,0.996,0.525,0.434,-0.0175,0.078,-0.43,0.683,-0.12,0.692,0.284,0.498,-1,0.764,1.25,-0.706,-0.613,,
CAAACCAGGTCACGAAAGGTCAAAGTCGAATGAC,6.74,7.37,0.599,1.79,6.46,7.33,5.57,8.04,4.58,5.74,5.97,9.05,2.9,,5.23,3.86,4.47,,

# Source: the supplement of paper PMC6555819
